# According to PubChem BioAssay:
# Where “and” joins values, the source holds several entries; their conditions need not be identical. Identical values can stand only once. Where a structure was tested more than once in an assay, its records may differ in their call. Calls of active or inactive are those of the source. Unless noted, no rule for the calls is given here.
# What was measured:
# [1] = liver-stage malaria parasite growth inhibition, primary screen, cell-based, HepG2, luciferase luminescence, HepG2 viability (AID 624349; in the data active = parasite load remaining mostly below about 12%, no sharp cut-off; inactive = mostly above about 10%;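 also: 100% = mean of DMSO negative control wells on the same plate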); details: P. berghei liver stage in HepG2, luciferase luminescence, concentration not given here; parasite load remaining: stronger effect = lower value; viability: measured here: HepG2 viability without parasites
# [2] = Cy5 fluorescence interference with SSB-bound oligo, artefact control for HCV NS3 helicase inhibitor project, biochemical, NIH Clinical Collection, E. coli SSB (AID 743268)
# [3] = system: Hepatitis C virus NS3 helicase; experiment: HCV NS3 helicase inhibitors, primary screen, biochemical, fluorescence polarization, NIH Clinical Collection (AID 743270); details: NS3 helicase binding to Cy5-dT15 DNA, stronger effect = higher value, concentration not given here
# [4] = biological target: Single-stranded DNA-binding protein (Escherichia coli (strain K12)) (UniProt P0AGE0); experiment: E. coli SSB displacement from DNA, counter-screen for HCV NS3 helicase inhibitor project, biochemical, fluorescence polarization, NIH Clinical Collection (AID 743271; in the data active = inhibition above about 28%); details: stronger effect = higher value, concentration not given here
# [5] = fluorescence interference in NS3h assay format, artefact control for HCV NS3 helicase inhibitor project, biochemical, NIH Clinical Collection (AID 743272); details: fluorescence interference counterscreen, stronger effect = lower value;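 also: HCV NS3 helicase with a Cy5 labelled single stranded DNA probe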
# [6] = stimulators of nuclear beta-catenin in C2C12, primary screen, imaging, WNT3A-conditioned medium, mouse C2C12, NPC library (AID 1117326; in the data active = nuclear beta-catenin stimulation mostly above about 4.2%, no sharp cut-off; inactive = mostly below about 10%); details: stronger effect = higher value
# [7] = stimulators of insulin release from INS-1E, primary screen, cell-based, 5 mM glucose, NPC library (AID 1117329;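 active = compound raises insulin release from rat beta cells at 5 mM glucose, no numeric limit stated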); details: rat INS-1E insulin secretion, at 10 µM, stronger effect = higher value
# [8] = growth inhibition of GSK3B-pretreated HCT116 cells – cell-based, CellTiter-Glo, 0.2 to 20 µM (AID 1117336;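 active = compounds lowering colon cancer cell viability after pretreatment blocking the GSK3B kinase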); details: HCT116 viability after GSK3B inhibitor, at 20 µM, stronger effect = higher value
# [9] = inhibition of endothelial tube formation, primary screen, imaging, VEGF stimulated, CD31 staining, tube area, NPC library (AID 1117340;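 active = compound that reduces growth-factor-driven endothelial tube area in a mixed cell culture, no cutoff stated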); details: VEGF-stimulated ADSC/ECFC co-culture, at 10 µM, stronger effect = higher value
# [10] = glucagon-like peptide 1 release enhancers, primary assay, NCI-H716 cell line, NPC library (AID 1117341;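 active = compound raises GLP1 secretion from the human gut endocrine cells, with no numeric limit stated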); details: NCI-H716 cells, at 10 µM, stronger effect = higher value
# [11] = HCT116 colon cancer cell growth inhibition, primary screen, CellTiter-Glo luminescence, NPC library (AID 1117342;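 active = compounds that lower survival of HCT116 colon cancer cells in the luminescence readout, no numeric limit stated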); details: at 20 µM (top of the series)
# [12] = CellTiter-Glo luminescent readout of SW480 viability loss, NPC library primary (AID 1117343;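 active = compounds that lower viability of the colon cancer cells in the luminescence readout, with no numeric limit stated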); details: CellTiter-Glo luminescence; at 20 µM (top of the series)
# [13] = decreased DLD-1 cellular survival, CellTiter-Glo luminescent readout, NPC compound collection, primary HTS (AID 1117346;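 active = compounds that lower survival of DLD-1 colon cancer cells in the luminescence readout, no cutoff given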); details: DLD-1 viability, CellTiter-Glo luminescence; at 20 µM (top of the series)
# [14] = biological target: 6-phosphogluconate dehydrogenase, decarboxylating (Homo sapiens) (UniProt P52209); experiment: 6PGD enzyme inhibitors, primary screen, biochemical, human, recombinant enzyme, NADPH absorbance (AID 1159550;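 active = at least 20% inhibition of 6-phosphogluconate dehydrogenase activity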); details: recombinant 6PGD, NADPH absorbance 341 nm; at 10 µM; stronger effect = higher value
# [15] = sensitizers of A549 cells to miR-34 induction, primary screen, imaging, A549 dox-inducible miR-34, nuclei and caspase counts (AID 1347080;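 active = compounds whose cell count with miR-34 switched on is under 0.7 times the count with it off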); details: A549 miR-34 inducible, Hoechst nuclei count, 48 h
# [16] = biological target: NAD(+) hydrolase SARM1 (Homo sapiens) (UniProt Q6SZW1); experiment: SARM1 TIR NADase inhibitors, cell lysate, NAD-Glo luminescence (AID 1508614;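 active = compound whose remaining NAD level is above about 45 nM, limit read from the data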;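 also: higher remaining NAD means stronger inhibition of SARM1 NADase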); details: SAM-TIR HEK293T lysate NADase, at 1 µM, stronger effect = higher value
# [17] = biological target: Mitogen-activated protein kinase 7 (Homo sapiens) (UniProt Q13164); experiment: ERK5 transactivation activators in reporter cells, primary screen, cell-based, HTS (AID 1508626;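 active = luciferase signal above three times the same-plate solvent-only control wells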;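 also: luciferase driven by Gal4-ERK5 fusion binding five Gal4 sites before minimal TATA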); details: HeLa Gal4-ERK5 transactivation, 18 h, at 5 µM, stronger effect = higher value
# F380Y = experiment: modulators of BK channel variants, profiling panel, selectivity assay, cell-based, U2OS BacMam, thallium flux, beta subunits (AID 1259406;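 active = thallium flux through the channel raised or lowered by more than 3 SD from vehicle-only wells, actives on both sides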;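 also: initial slope of Thallos dye fluorescence rise after thallium is added; log ratio against the mean of 0.3% DMSO vehicle wells on the same plate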); details: at 30 µM
# [18] = survival rescue of mitochondrial mutant cells in low glucose, primary screen, MELAS cybrids, Rieske KO mouse fibroblasts, CellTiter-Glo (AID 1508586;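 active = mean z-score across replicates of 1.96 or higher in either the MELAS or the Rieske mutant cell line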;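 also: z relative to plate mean and SD of compound and empty wells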)
# [19] = differential killing of epithelial or mesenchymal cells, primary screen, imaging, PC-3E GFP, TEM4-18 mCherry, co-culture (AID 1345086;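 active = compounds killing one labelled cell type while sparing the other, by normalised counts and ratio limits, not self-fluorescent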;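 as to all read-outs here: cells exposed to compound for 72 h before imaging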;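 as to red/green cell ratio (normalised): normalised mesenchymal count divided by normalised epithelial count so high means epithelial killing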); details: imaging cell counts, at 1 µM; for red/green cell ratio (normalised): actives lie on both sides, counts scaled to control wells, 1 = unselective
# [20] = stronger effect = lower value, cell number ratio, induced over uninduced
# [21] = measured here: relative caspase fold change +Dox/-Dox
# [22] = measured here: total cells with miR-34 induction, stronger effect = lower value
# [23] = measured here: total cells without miR-34 induction
# [24] = MELAS cybrid survival, CellTiter-Glo 48 h, stronger effect = higher value
# [25] = Rieske KO mouse fibroblast survival, CellTiter-Glo 72 h
# [26] = measured here: epithelial PC-3E GFP cell survival
# [27] = measured here: mesenchymal TEM4-18 mCherry cell survival
# Chain of NAD(+) hydrolase SARM1 (Homo sapiens) (Q6SZW1 whole entry, looked up, the tested form may be a part): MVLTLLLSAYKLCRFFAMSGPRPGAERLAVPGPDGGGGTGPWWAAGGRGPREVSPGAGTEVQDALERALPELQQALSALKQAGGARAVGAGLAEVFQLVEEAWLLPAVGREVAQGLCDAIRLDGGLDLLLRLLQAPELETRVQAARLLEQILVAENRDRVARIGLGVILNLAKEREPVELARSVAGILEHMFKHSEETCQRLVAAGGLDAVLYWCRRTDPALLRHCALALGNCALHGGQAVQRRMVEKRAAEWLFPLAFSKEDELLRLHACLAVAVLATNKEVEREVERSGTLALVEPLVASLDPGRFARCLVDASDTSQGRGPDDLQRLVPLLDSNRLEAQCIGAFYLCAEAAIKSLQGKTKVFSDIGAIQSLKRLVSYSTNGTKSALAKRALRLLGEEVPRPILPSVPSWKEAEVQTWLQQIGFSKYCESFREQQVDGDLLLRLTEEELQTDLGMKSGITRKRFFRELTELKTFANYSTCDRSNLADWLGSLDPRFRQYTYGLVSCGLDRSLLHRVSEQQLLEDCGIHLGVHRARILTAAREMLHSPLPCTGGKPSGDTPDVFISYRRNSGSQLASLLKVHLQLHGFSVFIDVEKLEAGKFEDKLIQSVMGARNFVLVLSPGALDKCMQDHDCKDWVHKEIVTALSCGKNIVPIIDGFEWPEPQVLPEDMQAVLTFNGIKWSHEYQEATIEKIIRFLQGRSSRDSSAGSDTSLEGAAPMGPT
# Chain of Mitogen-activated protein kinase 7 (Homo sapiens) (Q13164 whole entry, looked up, the tested form may be a part): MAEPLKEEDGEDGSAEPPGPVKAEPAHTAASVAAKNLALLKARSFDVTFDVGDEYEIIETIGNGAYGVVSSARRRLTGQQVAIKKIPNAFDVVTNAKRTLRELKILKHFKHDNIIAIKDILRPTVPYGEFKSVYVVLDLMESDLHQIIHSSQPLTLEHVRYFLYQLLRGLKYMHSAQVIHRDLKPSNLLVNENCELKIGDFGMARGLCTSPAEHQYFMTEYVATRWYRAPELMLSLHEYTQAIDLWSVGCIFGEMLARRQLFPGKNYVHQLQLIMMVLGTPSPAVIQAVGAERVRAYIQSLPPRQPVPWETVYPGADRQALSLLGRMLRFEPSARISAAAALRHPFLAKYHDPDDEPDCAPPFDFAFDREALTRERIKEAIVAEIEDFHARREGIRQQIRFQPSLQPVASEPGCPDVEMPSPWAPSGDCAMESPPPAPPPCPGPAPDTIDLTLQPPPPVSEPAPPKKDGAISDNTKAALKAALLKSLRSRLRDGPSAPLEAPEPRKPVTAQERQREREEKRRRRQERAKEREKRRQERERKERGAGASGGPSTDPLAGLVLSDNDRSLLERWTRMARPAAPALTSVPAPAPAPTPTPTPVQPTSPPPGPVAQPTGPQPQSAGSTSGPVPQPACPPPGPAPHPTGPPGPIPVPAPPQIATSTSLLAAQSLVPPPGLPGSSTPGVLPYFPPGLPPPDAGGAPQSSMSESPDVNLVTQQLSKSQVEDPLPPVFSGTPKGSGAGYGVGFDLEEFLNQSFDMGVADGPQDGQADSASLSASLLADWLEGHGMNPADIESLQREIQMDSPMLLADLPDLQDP
# Chain of 6-phosphogluconate dehydrogenase, decarboxylating (Homo sapiens) (P52209 whole entry, looked up): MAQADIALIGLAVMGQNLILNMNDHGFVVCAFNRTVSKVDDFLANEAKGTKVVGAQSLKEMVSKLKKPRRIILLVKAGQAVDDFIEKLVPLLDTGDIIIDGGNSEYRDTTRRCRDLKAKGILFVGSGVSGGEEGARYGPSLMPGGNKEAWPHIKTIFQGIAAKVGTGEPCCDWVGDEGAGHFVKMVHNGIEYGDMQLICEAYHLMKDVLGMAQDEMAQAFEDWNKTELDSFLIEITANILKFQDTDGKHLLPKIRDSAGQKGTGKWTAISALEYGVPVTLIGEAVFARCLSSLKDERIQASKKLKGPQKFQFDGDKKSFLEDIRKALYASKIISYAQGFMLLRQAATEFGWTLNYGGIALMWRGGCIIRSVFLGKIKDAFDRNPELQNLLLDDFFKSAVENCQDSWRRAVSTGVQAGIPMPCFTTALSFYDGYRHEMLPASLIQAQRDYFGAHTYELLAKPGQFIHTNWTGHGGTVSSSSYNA
smiles,measurement,setting,value
O[C@@H](c1cc(C(F)(F)F)nc2c(C(F)(F)F)cccc12)[C@H]1CCCCN1,parasite load remaining,[1],-2.37% (inactive)
same,viability,[1],0.505%
same,fluorescence ratio,[2],1.04 (inactive)
same,inhibition,[3],-7.73% (inactive)
same,inhibition,[4],-2% (inactive)
same,fluorescence ratio,[5],0.96 (inactive)
same,nuclear beta-catenin stimulation,[6]; at 10 µM,45% (active)
same,nuclear beta-catenin stimulation,"[6]; stimulation, at 2 µM",3.3%
same,insulin secretion stimulation,[7],6.3% (inactive)
same,viability decrease,[8],99.1% (active)
same,tube area decrease,[9],108% (active)
same,GLP1 secretion stimulation,[10],-1.8% (inactive)
same,inhibition of viability,[11],99% (active)
same,viability decrease (inhibition),[12],102% (active)
same,viability decrease (inhibition),[13],101% (active)
same,inhibition,[14],5.27% (inactive)
same,fold change,[15]; [20],1.59 (inactive)
same,fold change,[15]; [21],0.276
same,cell count,[15]; [22],950
same,cell count,[15]; [23],597
same,remaining NAD,[16],10 nM (inactive)
same,luciferase signal,[17],64 AU (inactive)
same,log fold change Tl+ flux,F380Y,0.333 (active)
Cc1cccc(CN2CCN(C(c3ccccc3)c3ccc(Cl)cc3)CC2)c1 (stereo not drawn),fluorescence ratio,[2],0.1 (active)
same,inhibition,[3],-3.18% (inactive)
same,inhibition,[4],7.91% (inactive)
same,fluorescence ratio,[5],0.96 (inactive)
same,nuclear beta-catenin stimulation,[6]; at 10 µM,5.6% (inactive)
same,nuclear beta-catenin stimulation,"[6]; stimulation, at 2 µM",-0.6%
same,insulin secretion stimulation,[7],-1.7% (inactive)
same,viability decrease,[8],77.3% (active)
same,tube area decrease,[9],33.4% (inactive)
same,GLP1 secretion stimulation,[10],-2.1% (inactive)
same,inhibition of viability,[11],83.5% (active)
same,viability decrease (inhibition),[12],116% (active)
same,viability decrease (inhibition),[13],87.8% (active)
same,inhibition,[14],-14.5% (inactive)
same,fold change,[15]; [20],0.91 (inactive) and 0.869 (inactive) and 0.905 (inactive)
same,fold change,[15]; [21],2.01 and 1.32 and 1.69
same,cell count,[15]; [22],8220 and 9250 and 10600
same,cell count,[15]; [23],9040 and 10700 and 11700
same,z-score,[18]; [24],-0.845 (inactive)
same,z-score,[18]; [25],-0.151
same,remaining NAD,[16],10 nM (inactive)
same,luciferase signal,[17],96 AU (inactive)
same,log fold change Tl+ flux,F380Y,0.0137 (inactive)
CN(C)c1ccc(O)c2c1C[C@H]1C[C@H]3[C@H](N(C)C)C(=O)C(C(N)=O)=C(O)[C@@]3(O)C(=O)C1=C2O,fluorescence ratio,[2],0.97 (inactive)
same,inhibition,[3],-8.64% (inactive)
same,inhibition,[4],0.29% (inactive)
same,fluorescence ratio,[5],0.89 (inactive)
same,nuclear beta-catenin stimulation,[6]; at 10 µM,3.7% (inactive)
same,nuclear beta-catenin stimulation,"[6]; stimulation, at 2 µM",6.6%
same,insulin secretion stimulation,[7],1.5% (inactive)
same,viability decrease,[8],-31.1% (inactive)
same,tube area decrease,[9],6.7% (inactive)
same,GLP1 secretion stimulation,[10],-1.4% (inactive)
same,inhibition of viability,[11],17.9% (inactive)
same,viability decrease (inhibition),[12],65.6% (active)
same,viability decrease (inhibition),[13],74.4% (active)
same,inhibition,[14],-17.9% (inactive)
same,red/green cell ratio (normalised),[19],1.2 (inactive)
same,normalised cell number,[19]; [26],0.99
same,normalised cell number,[19]; [27],1.19
same,fold change,[15]; [20],1.15 (inactive) and 0.819 (inactive) and 0.689 (active)
same,fold change,[15]; [21],0.974 and 2.86 and 1.89
same,cell count,[15]; [22],2650 and 5110 and 3260
same,cell count,[15]; [23],2300 and 6240 and 4740
same,z-score,[18]; [24],-2.76 (inactive) and 0.283 (inactive)
same,z-score,[18]; [25],-3.81 and -1.93
same,remaining NAD,[16],10 nM (inactive)
same,luciferase signal,[17],52 AU (inactive)
same,log fold change Tl+ flux,F380Y,-0.0263 (inactive)
C[C@H](CCC(=O)O)[C@H]1CC[C@H]2[C@@H]3C(=O)C[C@@H]4CC(=O)CC[C@]4(C)[C@H]3CC(=O)[C@]12C,parasite load remaining,[1],41.4% (inactive) and 59.6% (inactive)
same,viability,[1],47.4% and 73.1%
same,fluorescence ratio,[2],0.97 (inactive)
same,inhibition,[3],3.28% (inactive)
same,inhibition,[4],2.76% (inactive)
same,fluorescence ratio,[5],0.9 (inactive)
same,nuclear beta-catenin stimulation,[6]; at 10 µM,-0.3% (inactive)
same,nuclear beta-catenin stimulation,"[6]; stimulation, at 2 µM",0%
same,insulin secretion stimulation,[7],1.3% (inactive)
same,viability decrease,[8],-1% (inactive)
same,tube area decrease,[9],15.1% (inactive)
same,GLP1 secretion stimulation,[10],0.2% (inactive)
same,inhibition of viability,[11],-5.2% (inactive)
same,viability decrease (inhibition),[12],5.6% (inactive)
same,viability decrease (inhibition),[13],-16% (inactive)
same,inhibition,[14],-0.558% (inactive) and -4.79% (inactive)
same,fold change,[15]; [20],0.903 (inactive)
same,fold change,[15]; [21],1.51
same,cell count,[15]; [22],9210
same,cell count,[15]; [23],10200
same,z-score,[18]; [24],1.02 (inactive)
same,z-score,[18]; [25],0.185
same,remaining NAD,[16],10 nM (inactive)
same,luciferase signal,[17],100 AU (inactive) and 64 AU (inactive)
same,log fold change Tl+ flux,F380Y,-0.0147 (inactive)
COc1cc(NC(C)CCCN)c2ncccc2c1 (stereo not drawn),fluorescence ratio,[2],0.96 (inactive)
same,inhibition,[3],-5% (inactive)
same,inhibition,[4],0.29% (inactive)
same,fluorescence ratio,[5],0.86 (inactive)
same,nuclear beta-catenin stimulation,[6]; at 10 µM,1.4% (inactive)
same,nuclear beta-catenin stimulation,"[6]; stimulation, at 2 µM",1.8%
same,insulin secretion stimulation,[7],0.4% (inactive)
same,viability decrease,[8],102% (active)
same,tube area decrease,[9],11.2% (inactive)
same,GLP1 secretion stimulation,[10],2.7% (inactive)
same,inhibition of viability,[11],97.2% (active)
same,viability decrease (inhibition),[12],71.5% (active)
same,viability decrease (inhibition),[13],47.3% (inactive)
same,inhibition,[14],-0.957% (inactive)
same,red/green cell ratio (normalised),[19],1.43 (inactive)
same,normalised cell number,[19]; [26],0.94
same,normalised cell number,[19]; [27],1.34
same,z-score,[18]; [24],-0.353 (inactive) and -0.329 (inactive) and 0.456 (inactive)
same,z-score,[18]; [25],-0.221 and -0.189 and 1.47
same,remaining NAD,[16],10 nM (inactive)
same,luciferase signal,[17],32 AU (inactive)
same,log fold change Tl+ flux,F380Y,-0.0858 (inactive)
C[C@]12CCC(=O)C=C1CC[C@@H]1[C@@H]2[C@@H](O)C[C@@]2(C)[C@H]1CC[C@]2(O)C(=O)CO,fluorescence ratio,[2],0.95 (inactive)
same,inhibition,[3],0.45% (inactive)
same,inhibition,[4],5.62% (inactive)
same,fluorescence ratio,[5],0.93 (inactive)
same,nuclear beta-catenin stimulation,[6]; at 10 µM,-0.3% (inactive)
same,nuclear beta-catenin stimulation,"[6]; stimulation, at 2 µM",0.1%
same,insulin secretion stimulation,[7],1.1% (inactive)
same,viability decrease,[8],-18.7% (inactive)
same,tube area decrease,[9],9.1% (inactive)
same,GLP1 secretion stimulation,[10],1.8% (inactive)
same,inhibition of viability,[11],-13.9% (inactive)
same,viability decrease (inhibition),[12],14.7% (inactive)
same,viability decrease (inhibition),[13],-6.7% (inactive)
same,inhibition,[14],-14.6% (inactive)
same,z-score,[18]; [24],-0.02 (inactive) and 0.332 (inactive)
same,z-score,[18]; [25],-0.00651 and 1.17
same,remaining NAD,[16],10 nM (inactive)
same,luciferase signal,[17],124 AU (inactive)
same,log fold change Tl+ flux,F380Y,0.0399 (inactive)
